Drawing on PubChem BioAssay, this text covers inhibition for 40 molecules.

A number with no mark means an inactive call. The rule behind the calls is not given here.

In the assay the target is Pantothenate synthetase (Mycobacterium tuberculosis (strain ATCC 25618 / H37Rv)) (UniProt P9WIL5). The assay is described as follows: Coupled enzyme confirmation of inhibitors against recombinant Mtb PanC (AID 375).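 Note: 0% = full reaction with vehicle and 100% = no enzyme background.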 The conditions noted are these: coupled enzyme assay; at 10 µM, hits give high values.
Pantothenate synthetase (Mycobacterium tuberculosis (strain ATCC 25618 / H37Rv)), sequence (P9WIL5 whole entry, looked up): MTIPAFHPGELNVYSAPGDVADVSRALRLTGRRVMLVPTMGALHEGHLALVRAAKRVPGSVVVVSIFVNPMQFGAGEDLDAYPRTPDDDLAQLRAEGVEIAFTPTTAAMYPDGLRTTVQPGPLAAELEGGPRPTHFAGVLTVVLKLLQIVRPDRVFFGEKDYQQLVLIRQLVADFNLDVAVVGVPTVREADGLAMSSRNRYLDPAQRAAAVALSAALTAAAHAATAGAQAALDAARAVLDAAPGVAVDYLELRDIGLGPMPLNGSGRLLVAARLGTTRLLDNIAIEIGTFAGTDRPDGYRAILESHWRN
Regarding `CCOC(=O)CCC(=O)O[C@H]1[C@H](O[C@@H]2[C@@H](C)[C@H](O[C@H]3C[C@@](C)(OC)[C@@H](O)[C@H](C)O3)[C@@H](C)C(=O)O[C@H](CC)[C@@](C)(O)[C@H](O)[C@@H](C)C(=O)[C@H](C)C[C@@]2(C)O)O[C@H](C)C[C@@H]1N(C)C`, the inhibition was 0%.
On to `O=C(NCc1ccco1)C1CCN(c2ccc(N3CCOCC3)nn2)CC1`, for which the inhibition is 0%.
In the case of `CC(=O)c1c(C)[nH]c(C(=O)Nc2ccc3c(c2)OCCO3)c1C`, the inhibition was 3%.
As to `Cc1ccc(-c2nnn(CC(=O)N(CC(=O)NC3CCCCC3)c3cnc4ccccc4c3)n2)o1`, the inhibition is 8%.
With `COc1cccc(CC(NC(C)=O)C(=O)NC2CCN(c3c4c(nc5ncnn35)CCC4)CC2)c1` (stereo not given), the inhibition is 5%.
Consider `CC1(C)SC2[C@H](NC(=O)C(NC(=O)N3CCNC3=O)c3ccccc3)C(=O)N2C1C(=O)O` (stereo not given in full), for which the inhibition is 0%.
For `Cc1cc(C)n(-c2nc(C)nc3sc4c(c23)CCC(C)C4)n1` (stereo not given), the inhibition was 0%.
Take `COc1ccc(CCNC(=O)c2cc(-c3cc(C)c(C)cc3O)n[nH]2)cc1OC`: the inhibition was 0%.
Take `O=C(O)Cn1nc2ccccc2n1`: the inhibition is 0%.
Under `COc1ccc(N2CCN(c3oc(COc4ccccc4Cl)nc3C#N)CC2)cc1` stands 0%; under `Cc1ccc(-c2csc3nnc(SCC(=O)NCc4ccco4)n23)cc1`, 2%; under `O=C(O)CN1C(=O)CNC1=O`, 0%.
Turning to `c1ccc(-n2ncc3c(NCc4cccs4)ncnc32)cc1`, the inhibition was 0%.
On to `Cc1ccc2nc(NCCCN3CCOCC3)c(C=NCCCN3CCOCC3)c(=O)n2c1`, for which the inhibition is 0%.
Turning to `CCOC(=O)c1cc(-c2ccc(Cl)s2)nc2c1c(C)nn2C`, the inhibition was 0%.
For `Cc1nc2ccccn2c1P(=O)(N1CCCCC1)N1CCCCC1`, the inhibition was 4%.
For `Cc1nc(C)c(C(=O)OCC(=O)N2CCN(c3ccccc3)CC2)s1`, the inhibition was 0%.
Consider `O=C(O)CCc1ccc(-c2ccc(Br)cc2)n1CC(=O)O`, for which the inhibition is 0%.
With `O=C(O)C1C2C=CC3(CN(C4CCCC4)C(=O)C13)O2` (stereo not given) the figure was 4%.
Regarding `O=C(NCc1n[nH]c(=S)n1-c1ccc(F)cc1)c1ccco1`, the inhibition is 0%.
Under `CC(=O)Oc1ccc(CCC(C)OC(C)=O)cc1` (stereo not given) stands 8%; under `O=C(OCc1nnc(-c2ccccc2)o1)c1ccc2ccccc2n1`, 1%; under `COC(=O)C(C)Sc1nnc2n(-c3cccc(C)c3)c(=O)c3c4c(sc3n12)CCCC4` (stereo not given), 1%.
Regarding `COc1ccccc1CNC(=O)CCn1c(=O)[nH]c2ccsc2c1=O`, the inhibition was 2%.
On to `CCOC(=O)Cc1nnc(NC(=O)CSc2nnc3c4ccccc4n(C(C)C)c3n2)s1`, for which the inhibition is 1%.
Regarding `CCC(C)(C)n1nnnc1C(c1cc2cc(C)ccc2[nH]c1=O)N1CCCC1` (stereo not given), the inhibition was 8%.
With `Cc1nnc(N2C(=O)C(O)=C(C(=O)c3ccco3)C2c2ccc(F)cc2)s1` (stereo not given) the figure was 0%.
In the case of `c1ccc2[nH]c(-c3cscn3)nc2c1`, the inhibition is 0%.
As for `CCOc1ccc(Nc2nc(Cc3nnc(SCC(N)=O)o3)cs2)cc1`, the inhibition is 0%.
For `Cc1cccc(NC(=O)c2ccccc2O)c1C`, the inhibition is 0%.
Take `CCOC(=O)N1CCN(c2c(N3CCN(c4ccccn4)CC3)c(=O)c2=O)CC1`: the inhibition is 0%.
As for `CCOc1ccc(OCc2cccc(C(=O)N3CCOCC3)c2)cc1`, the inhibition was 2%.
Take `CCC(=O)NC1(C(F)(F)F)C(=O)NC(C)=C1C#N` (stereo not given): the inhibition is 6%.
Under `Cc1cc(Oc2ccccc2)nc(-c2ccccc2)n1` stands 0%; under `CC1CCCCC1NC(=O)c1ccc(N2CCCC2=O)cc1` (stereo not given), 0%; under `CC(CC(=O)NCc1ccccc1)C1CCCO1` (stereo not given), 0%.
On to `CCCN1Cc2cccc(C(=O)NC3CCCC3)c2C1=O`, for which the inhibition is 0%.
For `CC(Oc1ccc(Cl)cc1Cl)c1nc(-c2ccc(NC(=O)c3cccnc3)cc2)no1` (stereo not given), the inhibition is 3%.
Under `Cn1nnnc1SCC(=O)NC1CCCCC1` stands 0%; under `Cc1noc(C)c1CSc1nnc2n(-c3ccccc3)c(=O)c3ccccc3n12`, 0%.

The term inhibition denotes the drop in the measured response relative to a control, in per cent.
